Assay results published in PubChem BioAssay AID798 (PCMD, 2007).
Hit rate of the full screen: of about 220,000 compounds, about 300 (0.14%) were called active.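 Rule for the calls: active = inhibition of at least 40%; inactive = inhibition below 40%.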 Many of the other results were omitted from the sample, so actives are more common in it than they were.

What follows are molecules tested against Coagulation factor XI (Homo sapiens) (UniProt P03951) (assay: factor XIa enzyme inhibition, large library – biochemical, 1536-well, primary screen (AID 798;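 note: fluorescence of freed AMC excited at 355 nm; 0% = enzyme without compound and 100% = no enzyme blank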)). Conditions: purified FXIa, Boc-Glu-Ala-Arg-AMC fluorogenic substrate; at 5 µM; active compounds read high.
Chain of Coagulation factor XI (Homo sapiens) (P03951 19-387 limits assumed): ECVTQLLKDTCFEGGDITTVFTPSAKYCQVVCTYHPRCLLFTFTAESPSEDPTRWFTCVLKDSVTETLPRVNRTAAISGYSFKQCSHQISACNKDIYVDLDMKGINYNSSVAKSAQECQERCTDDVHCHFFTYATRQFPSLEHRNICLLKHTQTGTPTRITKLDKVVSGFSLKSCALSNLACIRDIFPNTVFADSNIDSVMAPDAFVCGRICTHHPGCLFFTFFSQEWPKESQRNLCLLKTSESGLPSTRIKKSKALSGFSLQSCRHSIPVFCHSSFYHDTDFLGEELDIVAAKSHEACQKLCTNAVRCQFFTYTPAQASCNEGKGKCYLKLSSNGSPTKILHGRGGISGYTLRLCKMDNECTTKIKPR
Chain of Coagulation factor XI (Homo sapiens) (P03951 388-625 limits assumed): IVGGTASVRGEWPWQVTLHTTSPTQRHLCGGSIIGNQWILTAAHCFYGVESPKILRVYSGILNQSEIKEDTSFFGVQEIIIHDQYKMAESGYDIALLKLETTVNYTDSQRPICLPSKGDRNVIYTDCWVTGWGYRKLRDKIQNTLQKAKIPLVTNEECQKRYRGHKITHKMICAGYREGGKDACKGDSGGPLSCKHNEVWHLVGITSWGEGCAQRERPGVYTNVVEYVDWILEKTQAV

SMILES	inhibition
CSc1ccc(C(=O)C2CCCN(Cc3ccn[nH]3)C2)cc1 (stereo not given)	2.72% (inactive)
CCCCCn1c(=O)c(C(=O)NCc2ccccn2)c(O)c2ccccc21	4.5% (inactive)
CC(C)c1ccc(-n2c(O)c(/C=N/N3CCOCC3)c(=O)[nH]c2=S)cc1	-2.81% (inactive)
Cc1ccc(Cn2c(C)c3cnn(CC(=O)N4CCC5(CC4)OCCO5)c(=O)c3c2C)cc1	-2.43% (inactive)
NCC(O)c1ccc(O)cc1 (stereo not given)	47.9% (active)
